From PubChem BioAssay AID1159580 (chemical genetic matrix, 2015)
Hit rate of the full screen: of about 5,500 compounds, about 2,000 (36%) were called active. About 18% were inconclusive and are not listed. Rule as the data show it: active = normalized growth mostly below about 0.91 (no sharp cut-off); inconclusive = no clear call, values can overlap the other calls; inactive = mostly above about 0.92. Some of the results follow.

Assay: chemical genetic growth profiling, strain panel (AID 1159580);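 also: tested at 20 µM; growth read once vehicle control cultures reached saturation at 30 °C; 1 = growth at the plate median or of vehicle wells; lower values mean less growth of the strain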
Details: S. cerevisiae deletion strains, growth OD

Measured: normalized growth

CN(C)CCCCSC(=N)N
inactive: locus YAL013W, strain DEP1, hits give low values 1.04 | locus YAL040C, strain CLN3, hits give low values 0.998 | locus YCL061C, strain MRC1 (second series), hits give low values 1.02 | locus YDR150W, strain NUM1, hits give low values 1.01 | locus YDR363W, strain ESC2, hits give low values 1.02 | locus YER002W, strain NOP16, hits give low values 0.985 | locus YJR075W, strain HOC1, hits give low values 1.04 | locus YMR307W, strain GAS1, hits give low values 1.01 | locus YNL128W, strain TEP1, hits give low values 0.999 | locus YNL175C, strain NOP13, hits give low values 0.995 | locus YNL197C, strain WHI3, hits give low values 0.992 | locus YNL224C, strain SQS1, hits give low values 1 | locus YOR083W, strain WHI5 (second series), hits give low values 1.01

C/C(=N/NC(N)=S)c1ccc(Oc2c(Cl)cncc2Cl)cc1
inactive: locus YAR019C, strain CDC15, hits give low values 0.997 | locus YBL105C, strain PKC1, hits give low values 0.993 | locus YBR135W, strain CKS1, hits give low values 0.983 | locus YBR136W, strain MEC1, hits give low values 0.986 | locus YBR160W, strain CDC28, hits give low values 0.989 | locus YDL017W, strain CDC7, hits give low values 0.987 | locus YDL028C, strain MPS1, hits give low values 0.992 | locus YDL101C, strain DUN1, hits give low values 0.988 | locus YDL108W, strain KIN28, hits give low values 0.987 | locus YDL132W, strain cdc53, hits give low values 0.994 | locus YDL214C, strain PRR2, hits give low values 1.01 | locus YDR052C, strain DBF4, hits give low values 0.989 | locus YDR054C, strain cdc34, hits give low values 0.978 | locus YDR226W, strain ADK1, hits give low values 0.988 | locus YDR477W, strain SNF1, hits give low values 0.999 | locus YER123W, strain YCK3, hits give low values 0.989 | locus YER133W, strain GLC7, hits give low values 0.969 | locus YFL009W, strain cdc4, hits give low values 0.983 | locus YFL029C, strain CAK1, hits give low values 1 | locus YFR003C, strain YPI1, hits give low values 0.991 | locus YFR019W, strain FAB1, hits give low values 0.99 | locus YFR028C, strain CDC14, hits give low values 0.993 | locus YGR040W, strain KSS1, hits give low values 0.989 | locus YGR052W, strain FMP48, hits give low values 1.06 | locus YGR092W, strain DBF2, hits give low values 0.97 | locus YHR030C, strain SLT2, hits give low values 1.05 | locus YHR079C, strain IRE1, hits give low values 0.932 | locus YHR082C, strain KSP1, hits give low values 1.24 | locus YHR205W, strain SCH9, hits give low values 1.07 | locus YIL147C, strain SLN1, hits give low values 0.984 | locus YJL095W, strain BCK1, hits give low values 0.944 | locus YJL128C, strain PBS2, hits give low values 1.02 | locus YJL157C, strain FAR1, hits give low values 0.993 | locus YJR016C, strain ILV3, hits give low values 0.995 | locus YJR066W, strain TOR1 (second series), hits give low values 0.953 | locus YJR066W, strain TOR1, hits give low values 1.2 | locus YKL048C, strain ELM1, hits give low values 1.03 | locus YKL067W, strain YNK1, hits give low values 1.02 | locus YKL101W, strain HSL1, hits give low values 1.03 | locus YKL193C, strain SDS22, hits give low values 0.991 | locus YKL203C, strain TOR2, hits give low values 1.06 | locus YLR113W, strain HOG1, hits give low values 1.01 | locus YLR133W, strain CKI1, hits give low values 1.01 | locus YLR403W, strain SFP1, hits give low values 0.97 | locus YML070W, strain DAK1, hits give low values 1.01 | locus YMR001C, strain CDC5, hits give low values 0.989 | locus YMR205C, strain PFK2 (second series), hits give low values 1.03 | locus YMR277W, strain FCP1, hits give low values 0.997 | locus YNL006W, strain LST8, hits give low values 0.993 | locus YNL020C, strain ARK1, hits give low values 1.01 | locus YNL161W, strain CBK1, hits give low values 1 | locus YNL183C, strain NPR1, hits give low values 0.996 | locus YNL207W, strain RIO2, hits give low values 0.995 | locus YNL222W, strain SSU72, hits give low values 0.998 | locus YNL307C, strain MCK1 (second series), hits give low values 1 | locus YOL078W, strain AVO1, hits give low values 0.998 | locus YOL136C, strain PFK27, hits give low values 1.02 | locus YOR061W, strain CKA2, hits give low values 0.994 | locus YOR119C, strain RIO1, hits give low values 1.02 | locus YOR231W, strain MKK1, hits give low values 0.973 | locus YOR329C, strain SCD5, hits give low values 0.991 | locus YPL031C, strain PHO85, hits give low values 0.983 | locus YPL153C, strain RAD53, hits give low values 0.953 | locus YPL204W, strain HRR25, hits give low values 0.972 | locus YPL209C, strain IPL1, hits give low values 0.998 | locus YPL256C, strain CLN2, hits give low values 0.99 | locus YPR025C, strain CCL1, hits give low values 0.988 | locus YPR106W, strain ISR1, hits give low values 1 | locus YPR111W, strain DBF20, hits give low values 1.02 | strain NNK1, hits give low values 1.03 | strain TSCII, hits give low values 0.994
